Results from PubChem BioAssay AID1159580 (chemical genetic matrix, 2015).
Hit rate of the full screen: of about 5,500 compounds, about 2,000 (36%) were called active. Inconclusive results (about 18%) are left out. Cut-off read from the data, not from the text of the source: active = normalized growth mostly below about 0.91 (no sharp cut-off); inconclusive = no clear call, values can overlap the other calls; inactive = mostly above about 0.92. The list shows a part of the results.

Test: chemical genetic growth profiling, strain panel (AID 1159580);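 note: tested at 20 µM; growth read once vehicle control cultures reached saturation at 30 °C; 1 = growth at the plate median or of vehicle wells; lower values mean less growth of the strain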
Conditions: S. cerevisiae deletion strains, growth OD

Measured: normalized growth

CCn1nc(C)cc1C(=O)Sc1cccc(Br)c1
active: locus YDR477W, strain SNF1, stronger effect = lower value 0.65 | locus YER123W, strain YCK3, stronger effect = lower value 0.592 | locus YFL009W, strain cdc4, stronger effect = lower value 0.883 | locus YFR019W, strain FAB1, stronger effect = lower value 0.737 | locus YGR092W, strain DBF2, stronger effect = lower value 0.332 | locus YHR030C, strain SLT2, stronger effect = lower value 0.613 | locus YHR079C, strain IRE1, stronger effect = lower value 0.476 | locus YHR205W, strain SCH9, stronger effect = lower value 0.527 | locus YJL157C, strain FAR1, stronger effect = lower value 0.638 | locus YJR066W, strain TOR1 (second series), stronger effect = lower value 0.227 | locus YKL067W, strain YNK1, stronger effect = lower value 0.714 | locus YLR113W, strain HOG1, stronger effect = lower value 0.461 | locus YLR133W, strain CKI1, stronger effect = lower value 0.724 | locus YLR403W, strain SFP1, stronger effect = lower value 0.566 | locus YNL020C, strain ARK1, stronger effect = lower value 0.697 | locus YNL307C, strain MCK1 (second series), stronger effect = lower value 0.601 | locus YOR061W, strain CKA2, stronger effect = lower value 0.662 | locus YOR231W, strain MKK1, stronger effect = lower value 0.486 | locus YPL031C, strain PHO85, stronger effect = lower value 0.619 | locus YPL153C, strain RAD53, stronger effect = lower value 0.551 | locus YPL256C, strain CLN2, stronger effect = lower value 0.634
inactive: locus YAR019C, strain CDC15, stronger effect = lower value 0.917 | locus YBL105C, strain PKC1, stronger effect = lower value 0.934 | locus YBR135W, strain CKS1, stronger effect = lower value 0.91 | locus YBR136W, strain MEC1, stronger effect = lower value 0.942 | locus YBR160W, strain CDC28, stronger effect = lower value 0.924 | locus YDL017W, strain CDC7, stronger effect = lower value 0.935 | locus YDL028C, strain MPS1, stronger effect = lower value 0.924 | locus YDL101C, strain DUN1, stronger effect = lower value 0.951 | locus YDL108W, strain KIN28, stronger effect = lower value 0.93 | locus YDL132W, strain cdc53, stronger effect = lower value 0.922 | locus YDL214C, strain PRR2, stronger effect = lower value 0.706 | locus YDR052C, strain DBF4, stronger effect = lower value 0.971 | locus YDR054C, strain cdc34, stronger effect = lower value 0.885 | locus YDR226W, strain ADK1, stronger effect = lower value 0.925 | locus YER133W, strain GLC7, stronger effect = lower value 0.784 | locus YFL029C, strain CAK1, stronger effect = lower value 0.904 | locus YFR003C, strain YPI1, stronger effect = lower value 0.932 | locus YFR028C, strain CDC14, stronger effect = lower value 0.933 | locus YGR040W, strain KSS1, stronger effect = lower value 0.747 | locus YGR052W, strain FMP48, stronger effect = lower value 0.725 | locus YHR082C, strain KSP1, stronger effect = lower value 0.626 | locus YIL147C, strain SLN1, stronger effect = lower value 0.933 | locus YJL095W, strain BCK1, stronger effect = lower value 0.551 | locus YJL128C, strain PBS2, stronger effect = lower value 0.913 | locus YJR016C, strain ILV3, stronger effect = lower value 0.921 | locus YJR066W, strain TOR1, stronger effect = lower value 0.543 | locus YKL048C, strain ELM1, stronger effect = lower value 0.924 | locus YKL101W, strain HSL1, stronger effect = lower value 0.786 | locus YKL193C, strain SDS22, stronger effect = lower value 0.927 | locus YKL203C, strain TOR2, stronger effect = lower value 0.746 | locus YML070W, strain DAK1, stronger effect = lower value 0.727 | locus YMR001C, strain CDC5, stronger effect = lower value 0.904 | locus YMR205C, strain PFK2 (second series), stronger effect = lower value 0.819 | locus YMR277W, strain FCP1, stronger effect = lower value 0.914 | locus YNL006W, strain LST8, stronger effect = lower value 0.917 | locus YNL161W, strain CBK1, stronger effect = lower value 0.937 | locus YNL183C, strain NPR1, stronger effect = lower value 0.629 | locus YNL207W, strain RIO2, stronger effect = lower value 0.918 | locus YNL222W, strain SSU72, stronger effect = lower value 0.917 | locus YOL078W, strain AVO1, stronger effect = lower value 0.91 | locus YOL136C, strain PFK27, stronger effect = lower value 0.701 | locus YOR119C, strain RIO1, stronger effect = lower value 0.741 | locus YOR329C, strain SCD5, stronger effect = lower value 0.935 | locus YPL204W, strain HRR25, stronger effect = lower value 0.676 | locus YPL209C, strain IPL1, stronger effect = lower value 0.936 | locus YPR025C, strain CCL1, stronger effect = lower value 0.935 | locus YPR106W, strain ISR1, stronger effect = lower value 0.97 | locus YPR111W, strain DBF20, stronger effect = lower value 0.955 | strain NNK1, stronger effect = lower value 0.963 | strain TSCII, stronger effect = lower value 0.908
